PubChem BioAssay (NCI)
The panel holds about 83,000 compounds, 20% with a hit somewhere; the sample as a whole holds those more often.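 For each line, cells grew in 96-well plates with the test compound present at a single concentration for 48 hours.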 Calls of active or inactive are those of the source. How the source made its calls: active means growth percent below 10; inactive means the rest.

Legend:
Experiment in all cases: NCI-60 one-dose screen, 48 h (100 = growth as untreated, 0 = no growth, -100 = all killed)
Details in all cases: 10 µM unless noted
[1] = system: NCI-H23 lung
[2] = system: NCI-H226 lung
[3] = system: NCI-H322M lung
[4] = system: HOP-62 NSCLC
[5] = system: NCI-H460 lung
[6] = system: NCI-H522 lung
[7] = system: A549/ATCC NSCLC
[8] = system: 786-0 renal
[9] = system: COLO 205 colon
[10] = system: DU-145 prostate
[11] = system: K-562 leukemia
[12] = system: MALME-3M melanoma
[13] = system: MDA-MB-231 breast
[14] = system: RXF 393 renal
[15] = system: SF-268 CNS
[16] = system: SF-295 CNS
[17] = system: SF-539 CNS
[18] = system: UACC-257 melanoma
[19] = system: M14 melanoma

Measured: growth

CS(=O)(=O)c1ccc(C(=O)Nc2ccc(Cl)c(-c3ccccn3)c2)c(Cl)c1
active: [5] -46% | [6] 2.48% | [8] -41.2% | [9] 6.45% | [14] -52.9% | [16] 8.89%
inactive: [1] 27.3% | [2] 16.5% | [3] 52% | [4] 36% | [7] 26% | [10] 24.7% | [11] 13.8% | [12] 42.4% | [13] 30.2% | [15] 31.8% | [17] 19.6% | [18] 32.6% | [19] 26.8%

COc1ccc(/C(C)=N/NC(=O)CSc2nc3ccccc3c(=O)n2CCc2ccc(S(N)(=O)=O)cc2)cc1
inactive: [1] 29.9% | [2] 49% | [3] 32.3% | [9] 33.5% | [11] 30.4% | [14] 29.7% | [15] 28.3% | [16] 28.5% | [17] 14.4% | [18] 25.9% | [19] 38.4%
active: [4] -0.117% | [5] -29.5% | [6] 9.28% | [7] -26.9% | [8] -68.1% | [10] 1.74% | [12] -21.4% | [13] -10.9%

COc1ccc(C(=O)OC2C(OC3C(O)COC(O[C@H]4C[C@H]5[C@@H]6CC=C7C[C@@H](O)CC[C@]7(C)[C@H]6CC[C@]5(C)[C@H]4[C@H](C)C(=O)CCC(C)C)C3OC(N)=O)OCC(O)C2O)cc1 (some centres undefined)
inactive: [1] 23.3% | [3] 53.7% | [7] 11.3% | [10] 32.8%
active: [2] -1.18% | [4] -22.2% | [5] -35.7% | [6] -68.7% | [8] -59.4% | [9] -58% | [11] -45.4% | [12] -34.3% | [13] -5.1% | [14] -64.9% | [15] -14.2% | [16] -67.2% | [17] -80% | [18] -63.6% | [19] -78.6%

c1ccc2oc(-c3cnc4nonc4n3)cc2c1
inactive: [1] 94.8% | [2] 92.1% | [3] 87.7% | [4] 84.7% | [5] 95.8% | [6] 78.3% | [7] 96.4% | [8] 103% | [9] 103% | [10] 114% | [11] 103% | [12] 105% | [13] 87.9% | [14] 112% | [15] 99.7% | [16] 103% | [17] 101% | [18] 99.2% | [19] 106%

CC(C)CC1NC(=O)C(CC(C)C)N(CO)C1=O (centres undefined)
inactive: [1] 104% | [2] 91.3% | [3] 95% | [4] 107% | [5] 116% | [6] 90.4% | [7] 102% | [8] 102% | [9] 111% | [10] 119% | [11] 97.1% | [12] 101% | [13] 97.1% | [14] 111% | [15] 112% | [16] 120% | [17] 111% | [18] 102% | [19] 101%

CN1C(=O)C(C2=NNC(c3ccccc3C(=O)O)C2)C(=O)N(C)C1=O (centres undefined)
inactive: [1] 106% | [2] 99.8% | [3] 87.8% | [4] 98.3% | [5] 106% | [6] 83.7% | [7] 98.6% | [8] 101% | [9] 108% | [10] 113% | [11] 94.1% | [12] 111% | [13] 109% | [14] 106% | [15] 98.8% | [16] 101% | [17] 108% | [18] 97.1% | [19] 103%

CCN1CCN(Cc2ccc(NC(=O)Nc3ccc(-n4ccc5c(NC(=O)c6ccccc6)nccc54)cc3)cc2C(F)(F)F)CC1
active: [1] -51.5% | [4] -78.4% | [5] -44.3% | [6] -87.2% | [7] -62.8% | [8] -84.6% | [9] -87.5% | [10] -58.6% | [11] -39.2% | [12] -48% | [13] -39.3% | [14] -86.8% | [16] -18.9% | [17] -48.4% | [18] -69.6% | [19] -65.1%
inactive: [2] 71.1% | [3] 80.8% | [15] 41.7%

CC1(C)CN(CCNc2nccc(-c3c(-c4cccc(O)c4)nc4sccn34)n2)S(=O)(=O)N1
inactive: [1] 70% | [2] 87.5% | [3] 54.2% | [4] 89.1% | [5] 50.6% | [6] 65.1% | [7] 117% | [8] 50.6% | [9] 32.1% | [10] 67.9% | [13] 53.8% | [14] 57.1% | [15] 84% | [16] 92.9% | [17] 87.2% | [18] 46.8%
active: [12] 5.36% | [19] -1.68%

O=C1CCCN1C(O)CCN(Cc1ccccc1)Cc1ccc(Cl)cc1 (centres undefined)
inactive: [1] 103% | [2] 105% | [3] 95.5% | [4] 104% | [5] 105% | [6] 93.3% | [7] 103% | [8] 95.7% | [9] 124% | [10] 110% | [12] 109% | [13] 112% | [14] 123% | [15] 105% | [16] 94.2% | [17] 114% | [18] 106% | [19] 99.9%

Oc1ccccc1-c1nnc(COc2ccc(Cl)cc2Cl)o1
inactive: [1] 57% | [2] 66.2% | [3] 52.6% | [4] 40.6% | [5] 28.3% | [7] 54.5% | [8] 44.7% | [9] 67% | [10] 48.1% | [11] 44.5% | [12] 68.3% | [13] 48.2% | [14] 63.5% | [16] 47.4% | [17] 52.1% | [18] 58.9% | [19] 42.5%
active: [6] 1.97% | [15] 8.59%

CCOC(=O)C#Cc1c(C(=O)OCC)nnn1[C@@H]1O[C@H](COC(C)=O)[C@@H](OC(C)=O)[C@H]1OC(C)=O
inactive: [1] 93.4% | [2] 92.2% | [3] 101% | [4] 109% | [5] 108% | [6] 50% | [7] 78.3% | [8] 102% | [9] 45.6% | [10] 100% | [11] 28.5% | [12] 101% | [13] 107% | [14] 70.2% | [15] 97.8% | [16] 103% | [17] 101% | [18] 64.3% | [19] 92.1%

CCc1onc(-c2ccc(OC)cc2)c1-c1ccccc1OCCN(CC)CC
inactive: [1] 85.4% | [2] 93.5% | [3] 76.6% | [4] 90.4% | [5] 98.7% | [6] 88.5% | [7] 101% | [8] 75.9% | [9] 67% | [10] 96.7% | [11] 70.7% | [12] 97.7% | [13] 93.3% | [14] 82.2% | [15] 85.8% | [16] 79.5% | [17] 90.2% | [18] 111% | [19] 76.3%

COc1ccccc1/C=C/C(=O)CCC(=O)O
inactive: [1] 106% | [2] 104% | [3] 101% | [4] 96.2% | [5] 111% | [6] 103% | [7] 108% | [8] 96.7% | [9] 120% | [10] 108% | [12] 101% | [13] 114% | [14] 127% | [15] 111% | [16] 105% | [17] 97.5% | [18] 115% | [19] 99.8%

CCN(CC)c1ccc(/C=N/NC(=O)c2ccc(S(C)(=O)=O)cc2)c(O)c1
inactive: [1] 32.8% | [2] 22.6% | [3] 25% | [4] 12.9% | [7] 12.5% | [8] 15.4% | [10] 24.5% | [11] 12.4% | [12] 14% | [13] 43.2% | [14] 28.6% | [15] 21.8% | [16] 21.4%
active: [5] 3.28% | [6] 9.91% | [9] 8.62% | [17] 4.01% | [18] -11.5% | [19] 3.37%

CCCCCCCCN=C(NCCCCCCCC)SCc1cccc2ccccc12
active: [1] -81.2% | [2] -84.2% | [3] -1.49% | [4] -97.7% | [5] -89.1% | [6] -83.3% | [7] -75.8% | [8] -88.1% | [9] -99.7% | [10] -74.3% | [11] -13.4% | [12] -44.3% | [13] -92.6% | [14] -78.6% | [15] -90.8% | [16] -85.1% | [17] -87.1% | [18] -77.7% | [19] -86.6%

COc1cccc(-c2nc3sccn3c2-c2ccnc(NCCN3CCCNS3(=O)=O)n2)c1
inactive: [1] 99.4% | [2] 81.4% | [3] 95.6% | [4] 123% | [5] 68.8% | [6] 92.2% | [7] 99.2% | [8] 77.5% | [9] 51.5% | [10] 79.2% | [12] 24.2% | [13] 83.3% | [14] 76.7% | [15] 94.7% | [16] 106% | [17] 111% | [18] 65.4% | [19] 18%

C=CCOC(=O)C1=C(C)NC2=C(C(=O)CC(C)(C)C2)C1c1ccc(OC)cc1 (centres undefined)
inactive: [1] 104% | [2] 98.4% | [3] 95.7% | [4] 90% | [5] 106% | [6] 82.8% | [7] 98.3% | [8] 97.8% | [9] 109% | [10] 110% | [11] 90.4% | [12] 104% | [13] 92.8% | [14] 105% | [15] 94.1% | [16] 105% | [17] 108% | [18] 96.2% | [19] 96.8%

C#CCNc1nc(NCCNC(=O)CCl)nc(N(C)CCCCc2ccccc2)n1
inactive: [1] 84.7% | [2] 71% | [3] 96.4% | [4] 94.3% | [5] 107% | [6] 25.4% | [7] 119% | [8] 97.5% | [9] 91.2% | [10] 101% | [11] 95.1% | [12] 60.3% | [13] 90.7% | [14] 93.5% | [15] 94% | [16] 99.4% | [17] 106% | [18] 113% | [19] 78.5%

O=C(CSc1nc2c(n1Nc1ccccc1)-c1ccccc1SC2)Nc1nccs1
inactive: [1] 91.2% | [2] 93.6% | [3] 99.7% | [4] 101% | [5] 99.4% | [6] 95.2% | [7] 96.6% | [8] 96.8% | [9] 121% | [10] 105% | [11] 84.8% | [12] 101% | [13] 88.7% | [14] 102% | [15] 96.2% | [16] 122% | [17] 97.2% | [18] 108% | [19] 102%

CC(C)CCSc1nc(-c2ccc(F)cc2)c(C#N)c(N2CCN(C)CC2)n1
inactive: [1] 91.5% | [2] 96.8% | [3] 87.8% | [4] 85.2% | [5] 88.8% | [6] 59% | [7] 65% | [8] 65.6% | [9] 84.6% | [10] 94.4% | [11] 62.7% | [12] 97.4% | [13] 53.3% | [14] 78.8% | [15] 83% | [16] 101% | [17] 93.1% | [18] 64.1% | [19] 94.7%

C=CCN(CC#N)CC=C
inactive: [1] 106% | [2] 95.5% | [3] 106% | [4] 98.5% | [5] 115% | [6] 97.7% | [7] 101% | [8] 107% | [9] 113% | [10] 112% | [11] 102% | [12] 109% | [13] 111% | [14] 112% | [15] 114% | [16] 108% | [17] 102% | [18] 99.5% | [19] 102%

NNC(=O)CSc1nc2scc(-c3ccccc3)c2c(=O)n1-c1ccccc1
active: [14] -50.2%
inactive: [1] 101% | [2] 84% | [3] 122% | [4] 91.4% | [5] 110% | [6] 91.4% | [7] 115% | [8] 86.8% | [9] 107% | [10] 111% | [11] 89.9% | [12] 155% | [13] 86.6% | [15] 85.6% | [16] 144% | [17] 96.5% | [18] 129% | [19] 112%
